Assay results as given in PubChem BioAssay (NCI).
About 83,000 compounds went through this panel and 20% of them were active in at least one assay; those are over-represented in the sample as a whole.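 Cells were grown in 96-well plates and exposed to the test compound at a single concentration for 48 hours; results are reported as percent growth, with values below 10 considered active.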 Active and inactive are the calls of the source.

How the values were obtained:
Experiment in all cases: NCI-60 one-dose screen, 48 h (100 = growth as untreated, 0 = no growth, -100 = all killed)
SR leukemia = details: 10 µM unless noted
RPMI-8226 leukemia = details: 10 µM unless noted
OVCAR-5 ovarian = details: 10 µM unless noted
OVCAR-4 ovarian = details: 10 µM
SK-OV-3 ovarian = details: 10 µM unless noted
OVCAR-3 ovarian = details: 10 µM unless noted
HS 578T breast = details: 10 µM unless noted
NCI/ADR-RES ovarian = details: 10 µM unless noted
T-47D breast = details: 10 µM unless noted
BT-549 breast = details: 10 µM unless noted
MDA-MB-435 melanoma = details: 10 µM unless noted
SW-620 colon = details: 10 µM unless noted
MCF7 breast = details: 10 µM unless noted
HCT-116 colon = details: 10 µM unless noted
HCC-2998 colon = details: 10 µM unless noted
KM12 colon = details: 10 µM unless noted
IGROV1 ovarian = details: 10 µM unless noted

Measured: growth

O=C(N/N=C/c1c(Cl)cccc1Cl)c1cccc(Nc2ccnc(C(F)(F)F)c2)c1
inactive: SR leukemia 106% | RPMI-8226 leukemia 70.1% | OVCAR-5 ovarian 108% | OVCAR-4 ovarian 69.3% | SK-OV-3 ovarian 102% | OVCAR-3 ovarian 137% | HS 578T breast 107% | NCI/ADR-RES ovarian 102% | T-47D breast 37% | BT-549 breast 90.8% | MDA-MB-435 melanoma 78.9% | SW-620 colon 99% | MCF7 breast 66.1% | HCT-116 colon 77.2% | HCC-2998 colon 89.1% | KM12 colon 108%

CN(C)Cc1ccc[nH]1
inactive: SR leukemia 102% | RPMI-8226 leukemia 136% | OVCAR-5 ovarian 76.3% | OVCAR-4 ovarian 109% | SK-OV-3 ovarian 106% | OVCAR-3 ovarian 99.5% | NCI/ADR-RES ovarian 77.9% | T-47D breast 83.5% | MDA-MB-435 melanoma 110% | MCF7 breast 97.9% | HCT-116 colon 77.5% | KM12 colon 108%

Cc1cc(C)nc(SCC(=O)Nc2cccc(N=Cc3ccccc3O)c2)n1
inactive: SR leukemia 109% | RPMI-8226 leukemia 96.9% | OVCAR-5 ovarian 100% | OVCAR-4 ovarian 86.1% | SK-OV-3 ovarian 94.5% | IGROV1 ovarian 108% | OVCAR-3 ovarian 105% | BT-549 breast 92.9% | MDA-MB-435 melanoma 99.2% | SW-620 colon 99.1% | MCF7 breast 94.3% | HCT-116 colon 97.3% | HCC-2998 colon 121% | KM12 colon 107%

C[C@H]1[C@H](C)CC[C@]2(COC(=O)CCC(=O)O)CC[C@]3(C)C(=CC[C@@H]4[C@@]5(C)CCCNC(C)(C)[C@@H]5CC[C@]43C)[C@H]12
inactive: SR leukemia 80.4% [100 µM] | RPMI-8226 leukemia 59.7% [100 µM] | OVCAR-5 ovarian 88.5% [100 µM] | SK-OV-3 ovarian 65.2% [100 µM] | IGROV1 ovarian 54.9% [100 µM] | OVCAR-3 ovarian 75.4% [100 µM] | HS 578T breast 41.8% [100 µM] | NCI/ADR-RES ovarian 71.8% [100 µM] | T-47D breast 36.7% [100 µM] | BT-549 breast 64% [100 µM] | MDA-MB-435 melanoma 79.6% [100 µM] | SW-620 colon 87.7% [100 µM] | MCF7 breast 54.9% [100 µM] | HCT-116 colon 40.5% [100 µM] | HCC-2998 colon 71.9% [100 µM] | KM12 colon 78% [100 µM]

CSc1nc(=S)c2nc(SC)n(-c3ccccc3)c2[nH]1
inactive: SR leukemia 104% | RPMI-8226 leukemia 90.7% | OVCAR-5 ovarian 104% | OVCAR-4 ovarian 104% | SK-OV-3 ovarian 96.4% | IGROV1 ovarian 101% | OVCAR-3 ovarian 105% | HS 578T breast 92.3% | NCI/ADR-RES ovarian 101% | BT-549 breast 104% | MDA-MB-435 melanoma 103% | SW-620 colon 97.1% | MCF7 breast 90.7% | HCT-116 colon 93.1% | HCC-2998 colon 115%

Cc1cnc(N)nc1OCCNC(=O)c1cccc(-c2ccc(S(=O)(=O)Nc3ccc4c(c3)N(C(=O)C3CC3)CCC4)cc2)c1
inactive: SR leukemia 104% | RPMI-8226 leukemia 42.7% | OVCAR-5 ovarian 105% | SK-OV-3 ovarian 98.8% | IGROV1 ovarian 74% | OVCAR-3 ovarian 79.5% | HS 578T breast 75.3% | NCI/ADR-RES ovarian 102% | T-47D breast 36.9% | BT-549 breast 66.2% | MDA-MB-435 melanoma 78.8% | SW-620 colon 99.1% | MCF7 breast 77.2% | HCT-116 colon 76.3% | HCC-2998 colon 77.4% | KM12 colon 75.2%

CC(=O)n1cc(C=O)c2ccccc21
inactive: SR leukemia 97.3% | RPMI-8226 leukemia 97.6% | OVCAR-5 ovarian 104% | SK-OV-3 ovarian 116% | IGROV1 ovarian 112% | OVCAR-3 ovarian 104% | HS 578T breast 104% | NCI/ADR-RES ovarian 96.4% | T-47D breast 98.8% | BT-549 breast 96.5% | MDA-MB-435 melanoma 109% | SW-620 colon 102% | MCF7 breast 94.8% | HCT-116 colon 109% | HCC-2998 colon 100% | KM12 colon 94%

CC(C)=CCC[C@](C)(O)[C@H]1CC[C@]2(C)[C@@H]1CC[C@@H]1[C@@]3(C)CC[C@H](OC(=O)CCC(=O)O)C(C)(C)[C@@H]3CC[C@]12C
active: RPMI-8226 leukemia 9.12% [100 µM] | OVCAR-3 ovarian -32.1% [100 µM] | MDA-MB-435 melanoma 6.66% [100 µM] | HCT-116 colon 9.66% [100 µM] | KM12 colon -19% [100 µM]
inactive: SR leukemia 29% [100 µM] | OVCAR-5 ovarian 41.7% [100 µM] | SK-OV-3 ovarian 42.4% [100 µM] | IGROV1 ovarian 15.3% [100 µM] | HS 578T breast 41.2% [100 µM] | NCI/ADR-RES ovarian 29.9% [100 µM] | T-47D breast 25.7% [100 µM] | BT-549 breast 25.5% [100 µM] | SW-620 colon 12.1% [100 µM] | MCF7 breast 15.8% [100 µM] | HCC-2998 colon 20.5% [100 µM]

C=C(C)[C@@H]1CC[C@]2(c3ncc(C)o3)CC[C@]3(C)[C@H](CC[C@@H]4[C@@](C)(CCC#N)[C@H](C(=C)C)CC[C@]43C)[C@@H]12
active: RPMI-8226 leukemia -41% [100 µM] | OVCAR-5 ovarian -97.2% [100 µM] | SK-OV-3 ovarian -88.4% [100 µM] | IGROV1 ovarian -87.6% [100 µM] | OVCAR-3 ovarian -80.4% [100 µM] | NCI/ADR-RES ovarian -82.9% [100 µM] | T-47D breast -73.4% [100 µM] | BT-549 breast -76% [100 µM] | MDA-MB-435 melanoma -84.6% [100 µM] | SW-620 colon -70% [100 µM] | MCF7 breast -73.3% [100 µM] | HCT-116 colon -81.8% [100 µM] | HCC-2998 colon -80.9% [100 µM] | KM12 colon -75.1% [100 µM]
inactive: SR leukemia 14.9% [100 µM]

CC[C@@](C)(NC(=O)[C@H](C)NC(=O)CCNC(=O)C(C)(C)NC(=O)[C@H](C)NC(=O)[C@@H]1CCCN1C(=O)[C@@](C)(CC)NC(=O)[C@H](Cc1ccccc1)NC(=O)C1CCCN1C(=O)C(C)(C)NC(=O)C1CCCN1C(=O)C(C)(C)NC(C)=O)C(=O)NCCC(=O)N[C@@H](CC(C)C)C(=O)NC(C)(C)C(=O)NCCC(=O)N[C@@H](CC(C)C)C(=O)NC(C)(C)C(=O)NC(C)(C)C(=O)N[C@@H](CC(C)C)C(=O)NCCC(=O)NCO (stereo partly specified)
active: SR leukemia -50.9% | RPMI-8226 leukemia -55.5% | OVCAR-5 ovarian -87.6% | OVCAR-4 ovarian -96.5% | IGROV1 ovarian -71.9% | OVCAR-3 ovarian -100% | HS 578T breast -60.6% | NCI/ADR-RES ovarian -93.3% | T-47D breast -66.9% | BT-549 breast -97.3% | MDA-MB-435 melanoma -89.2% | SW-620 colon -79.2% | MCF7 breast -84.9% | HCT-116 colon -94.6% | HCC-2998 colon -96.1% | KM12 colon -94.8%

O=C(N=c1n(-c2ccccc2)nc2n1CCN2C1=NCCN1)c1ccc(Cl)cc1
inactive: SR leukemia 43.6% | RPMI-8226 leukemia 91.9% | OVCAR-5 ovarian 95.9% | SK-OV-3 ovarian 90.2% | IGROV1 ovarian 58% | OVCAR-3 ovarian 91.7% | HS 578T breast 93.1% | NCI/ADR-RES ovarian 93.6% | T-47D breast 83.9% | BT-549 breast 101% | MDA-MB-435 melanoma 42.1% | SW-620 colon 79.5% | MCF7 breast 86.4% | HCT-116 colon 103% | HCC-2998 colon 73% | KM12 colon 99.3%

O=C(NCc1ccc(Cn2c(=O)sn(-c3ccccc3)c2=O)cc1)OCc1ccc2c(Br)cc(Br)c(O)c2n1
inactive: SK-OV-3 ovarian 55.2%
active: SR leukemia 4.62% | RPMI-8226 leukemia -17.7% | OVCAR-5 ovarian -62.7% | OVCAR-4 ovarian -52.9% | IGROV1 ovarian -80.4% | OVCAR-3 ovarian -90.9% | HS 578T breast -1.98% | NCI/ADR-RES ovarian -1.25% | T-47D breast -49.8% | MDA-MB-435 melanoma -77.6% | SW-620 colon -50.2% | MCF7 breast -29% | HCT-116 colon -71.8% | HCC-2998 colon -80% | KM12 colon -61.8%

NC(=S)Cc1ccccc1
inactive: SR leukemia 97.9% | RPMI-8226 leukemia 99.2% | OVCAR-5 ovarian 100% | OVCAR-4 ovarian 97% | SK-OV-3 ovarian 103% | IGROV1 ovarian 107% | HS 578T breast 102% | NCI/ADR-RES ovarian 105% | T-47D breast 101% | BT-549 breast 110% | MDA-MB-435 melanoma 97.7% | SW-620 colon 102% | MCF7 breast 91% | HCT-116 colon 104% | HCC-2998 colon 107% | KM12 colon 101%

CCOC(=O)c1sc2nc(-c3cc(OC)c(OC)c(OC)c3)nc(N3CCOCC3)c2c1C
active: RPMI-8226 leukemia 9.94% | T-47D breast -6.97%
inactive: SR leukemia 41.8% | OVCAR-5 ovarian 74% | OVCAR-4 ovarian 19.7% | SK-OV-3 ovarian 56.1% | IGROV1 ovarian 50.5% | NCI/ADR-RES ovarian 53.9% | BT-549 breast 41.2% | MDA-MB-435 melanoma 35.7% | SW-620 colon 36.4% | MCF7 breast 27.1% | HCT-116 colon 25.6% | HCC-2998 colon 51.5% | KM12 colon 31.4%

COc1ccc(C(=O)/C=C/c2ccccn2)c(O)c1
inactive: OVCAR-5 ovarian 96.3% | OVCAR-4 ovarian 92.1% | SK-OV-3 ovarian 98.6% | IGROV1 ovarian 46.8% | HS 578T breast 87.5% | NCI/ADR-RES ovarian 94% | T-47D breast 61.6% | BT-549 breast 76.5% | MDA-MB-435 melanoma 77.3% | SW-620 colon 43.4% | MCF7 breast 15.9% | HCT-116 colon 76.5% | HCC-2998 colon 93.6% | KM12 colon 51.1%
active: SR leukemia -1.93% | RPMI-8226 leukemia 6.35%

CCOC(=O)c1nn(C2CCCCO2)c2ccc(NS(=O)(=O)c3ccc(C)cc3)cc12 (stereo unspecified)
inactive: SR leukemia 107% | RPMI-8226 leukemia 98.3% | OVCAR-5 ovarian 110% | OVCAR-4 ovarian 87.2% | IGROV1 ovarian 102% | OVCAR-3 ovarian 104% | HS 578T breast 94.9% | T-47D breast 80% | BT-549 breast 91.8% | MDA-MB-435 melanoma 100% | SW-620 colon 98.1% | MCF7 breast 93.1% | HCT-116 colon 87.8% | HCC-2998 colon 107% | KM12 colon 104%
